{"source": "PubChem BioAssay (Tox21)", "note": "Records with an inconclusive call do not appear. A call without a number means that no potency is given here. Calls of active or inactive are those of the source. Calls come from the whole dose curve."}
{"target": "5-hydroxytryptamine receptor 2A (Homo sapiens) (UniProt P28223)", "sequence (P28223 whole entry, looked up)": "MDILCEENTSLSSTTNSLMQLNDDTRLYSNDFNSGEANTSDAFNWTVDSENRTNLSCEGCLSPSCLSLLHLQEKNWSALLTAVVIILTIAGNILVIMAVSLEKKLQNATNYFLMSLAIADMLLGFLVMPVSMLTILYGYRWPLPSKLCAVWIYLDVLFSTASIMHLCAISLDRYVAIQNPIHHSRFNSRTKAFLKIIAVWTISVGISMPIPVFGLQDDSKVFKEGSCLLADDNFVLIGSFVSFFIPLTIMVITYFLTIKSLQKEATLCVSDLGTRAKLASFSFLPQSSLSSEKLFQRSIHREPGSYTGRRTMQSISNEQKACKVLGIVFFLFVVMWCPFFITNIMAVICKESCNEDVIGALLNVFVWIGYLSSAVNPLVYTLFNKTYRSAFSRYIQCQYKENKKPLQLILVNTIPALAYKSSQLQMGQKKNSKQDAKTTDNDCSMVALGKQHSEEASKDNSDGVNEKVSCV", "assay": "5-hydroxytryptamine receptor 2A (HTR2A) small molecule agonists, cell-based qHTS assay (AID 1963587); note: nearly all actives have a fitted effect of over 30% in size; note: potency is the fitted concentration of half-maximal effect", "conditions": "HTR2A-CHO cells, calcium flux fluorescence, agonist mode; series mostly up to 76.8 µM", "source_text": "National Center for Advancing Translational Sciences [NCATS]\nDivision of Preclinical Innovation [DPI]\nU.S. Environmental Protection Agency [EPA]\nNational Institutes of Environmental Health Sciences [NIEHS]\nNational Toxicology Program [NTP]\nU.S. Food and Drug Administration [FDA]\nThe HTR2A receptor is a subtype of the 5-HT2 receptor that belongs to the serotonin receptor family and is a G protein-coupled receptor (GPCR). The HTR2A-CHO cell line stably expressing human 5-hydroxytryptamine receptor 2A (HTR2A) can be used for screening agonists of interactions between 5-HT2 and its ligands. The HTR2A-CHO calcium flux assay is a homogeneous fluorescence-based assay for detecting the intracellular calcium level using FDSS kinetic plate reader system.\nHTR2A-CHO cells were dispensed at 2000 cells/3uL/well in 1536-well black-clear bottom plates using a Multidrop Dispenser. After the assay plates were incubated at a 37 C/5% CO2 incubator for 18 h, 3 uL of Dye Loading Buffer was transferred to the assay plate by a Flying Reagent Dispenser. The assay plates were incubated at 37 C for 1h. For agonist mode, 23 nL of compounds dissolved in DMSO, positive controls or DMSO only was transferred to the assay plate by a pin tool. The fluorescence intensity in the plates was measured using FDSS 7000EX kinetic plate reader for 2 min at 1 sec intervals."}
{"compound": "NC(=O)NC1NC(=O)NC1=O", "note": "(stereo not given)", "Potency": "inactive"}
{"compound": "CCC(=O)/C=C/C1C(C)=CCCC1(C)C", "note": "(stereo not given)", "Potency": "inactive"}
{"compound": "O=C(O)Cc1c[nH]c2ccccc12", "Potency": "inactive"}
{"compound": "COc1ccc(NC(C)=O)cc1N", "Potency": "inactive"}
{"compound": "C=CCOC(=O)CC(C)C", "Potency": "inactive"}
{"compound": "c1ccc(Nc2ccccc2)cc1", "Potency": "inactive"}
{"compound": "CC(C)c1cccc(C(C)C)c1", "Potency": "inactive"}
{"compound": "C=CC(=O)NC(C)(C)CS(=O)(=O)O", "Potency": "inactive"}
{"compound": "COC(=O)CCC(=O)OC", "Potency": "inactive"}
{"compound": "O=C(c1cc(O)c(O)c(O)c1)c1ccc(O)c(O)c1O", "Potency": "inactive"}
{"compound": "CCCCCCCCCCCCCC[N+](C)(C)C", "Potency": "48.9 µM (active)"}
{"compound": "CC(=O)CCc1ccccc1", "Potency": "inactive"}
{"compound": "O=Nc1ccc(O)cc1", "Potency": "inactive"}
{"compound": "CCCCC(C=O)CC", "note": "(stereo not given)", "Potency": "inactive"}
{"compound": "CC(=O)C(=O)O", "Potency": "inactive"}
{"compound": "CCC(C)C=O", "note": "(stereo not given)", "Potency": "inactive"}
{"compound": "Oc1ccc2ccccc2c1N=Nc1ccccc1", "Potency": "inactive"}
{"compound": "Cc1c(N(C)C)c(=O)n(-c2ccccc2)n1C", "Potency": "inactive"}
{"compound": "Cc1cccc(C)c1O", "Potency": "inactive"}
{"compound": "C=CCc1ccc(OC)c(OC)c1", "Potency": "inactive"}
{"compound": "O=c1cc[nH]c(=S)[nH]1", "Potency": "inactive"}
{"compound": "CCCCC(CC)CO", "note": "(stereo not given)", "Potency": "inactive"}
{"compound": "CC(=O)/C=C/C1=C(C)CCCC1(C)C", "Potency": "inactive"}
{"compound": "Nc1ccccc1[N+](=O)[O-]", "Potency": "inactive"}
{"compound": "COc1ccc(C)cc1N", "Potency": "inactive"}
{"compound": "CC(=O)C1=C(C)[C@@H]2C[C@@]3(C1)[C@H](C)CC[C@H]3C2(C)C", "Potency": "inactive"}
{"compound": "CCCCC/C(C=O)=C\\c1ccccc1", "Potency": "inactive"}
{"compound": "c1ccc2cc3c(ccc4ccccc43)cc2c1", "Potency": "inactive"}
{"compound": "COc1cc(O)c(C(=O)c2ccccc2)cc1S(=O)(=O)O", "Potency": "inactive"}
{"compound": "COC(=O)CCCCC(=O)OC", "Potency": "inactive"}
{"compound": "CCCCCCCCCCC=CC1CC(=O)OC1=O", "note": "(stereo not given)", "Potency": "inactive"}
{"compound": "OCCOCCOCCOCCO", "Potency": "inactive"}
{"compound": "CCCCC(CC)COC(=O)/C=C\\C(=O)OCC(CC)CCCC", "note": "(stereo not given)", "Potency": "inactive"}
{"compound": "CCCCCCCCCCCCCO", "Potency": "inactive"}
{"compound": "O=C(O)CCCCCCCC(=O)O", "Potency": "inactive"}
{"compound": "CC(O)COc1ccccc1", "note": "(stereo not given)", "Potency": "inactive"}
{"compound": "O=C(Cl)c1c(Cl)c(Cl)c(C(=O)Cl)c(Cl)c1Cl", "Potency": "inactive"}
{"compound": "O=c1n(CC2CO2)c(=O)n(CC2CO2)c(=O)n1CC1CO1", "note": "(stereo not given)", "Potency": "inactive"}
{"compound": "O=C1OC(c2ccc(O)cc2)(c2ccc(O)cc2)c2ccccc21", "Potency": "inactive"}
{"compound": "CC1(C)OC[C@@H]2O[C@@]3(C(=O)O)OC(C)(C)O[C@H]3[C@@H]2O1", "Potency": "inactive"}
